Data taken from the supplement of paper PMC10849652.
About 7,900 targets were measured; listed, in parts, are those with a hit and a random draw of the rest. About 0.6% of all pairs of compound and target were hits. Values without a mark were called inactive.

Key:
Assay in all cases: log2 fold change, soluble protein after heating vs DMSO (PISA); higher = thermal stabilisation; K562 cells, 10 uM, 30 min; active = over 0.2 and 3.5 SD of the protein, either way, in both replicates (recomputed)
[1] = compound: CC[C@@H]1C(=O)N(C)c2cnc(Nc3ccc(C(=O)NC4CCN(C)CC4)cc3OC)nc2N1C1CCCC1
Outline: (§1)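 K562 cells at 2×10^6 cells/mL were treated for 30 min with 10 μM compound, and aliquots were heated for 3 min over 48°C-58°C before pooling. Extraction used PBS with 0.5% NP-40 at 4°C, and soluble protein was the supernatant after 21,000xg for 90 min, measured by TMTpro 16plex LC-MS/MS with channel sums equalised. Thermal stability values, relative to control samples and from duplicates, are log2 fold changes.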

volasertib = compound: CC[C@@H]1C(=O)N(C)c2cnc(Nc3ccc(C(=O)N[C@H]4CC[C@H](N5CCN(CC6CC6)CC5)CC4)cc3OC)nc2N1C(C)C [volasertib]
Outline: as §1

[2] = compound: CC[C@H](C)N1C=C(C2=C(C=C(C=C21)C3=CN=C(C=C3)N4CCNCC4)C(=O)NCC5=C(C=C(NC5=O)C)C)C
Outline: as §1

epoxomicin = compound: CC[C@H](C)[C@@H](C(=O)N[C@@H]([C@@H](C)O)C(=O)N[C@@H](CC(C)C)C(=O)[C@]1(CO1)C)NC(=O)[C@H]([C@@H](C)CC)N(C)C(=O)C [epoxomicin]
Outline: as §1

[3] = compound: CCn1c(C(=O)N(C2CC2)C2CC2)cc2c3c(ncn3C)c(Nc3cc(C)n(C)n3)nc21
Outline: as §1

[4] = compound: CCn1cc(-c2ccnc3[nH]c(-c4cccc(CN(C)C)c4)cc23)c(-c2ccc(NC(=O)N(C)C)cc2)n1
Outline: as §1

[5] = compound: CN(C)CC(=O)Nc1ccc2[nH]c(=O)c3ccccc3c2c1
Outline: as §1

rosiglitazone = compound: CN(CCOC1=CC=C(C=C1)C[C@H]2C(=O)NC(=O)S2)C3=CC=CC=N3 (racemic) [rosiglitazone]
Outline: as §1

[6] = compound: CN1C2=C(C3=C1C(=O)N(N=C3)CC4=CC(=CC=C4)N)SC(=C2)S(=O)C
Outline: as §1

[7] = compound: CN1CCC(CNc2ccc3ncc(-c4cccc(OC(F)(F)F)c4)n3n2)CC1
Outline: as §1

saracatinib = compound: CN1CCN(CCOc2cc(OC3CCOCC3)c3c(Nc4c(Cl)ccc5c4OCO5)ncnc3c2)CC1 [saracatinib]
Outline: as §1

sotrastaurin = compound: CN1CCN(c2nc(C3=C(c4c[nH]c5ccccc45)C(=O)NC3=O)c3ccccc3n2)CC1 [sotrastaurin]
Outline: as §1

alvocidib = compound: CN1CC[C@H](c2c(O)cc(O)c3c(=O)cc(-c4ccccc4Cl)oc23)[C@H](O)C1 [alvocidib]
Outline: as §1

Tubastatin A = compound: CN1CCc2c(c3ccccc3n2Cc2ccc(C(=O)NO)cc2)C1 [Tubastatin A]
Outline: as §1

[8] = compound: CNC(=O)C1=CC=CC=C1NC2=NC(=NC=C2Cl)NC3=C(C=C(C=C3)N4CCOCC4)OC
Outline: as §1

defactinib = compound: CNC(=O)c1ccc(Nc2ncc(C(F)(F)F)c(NCc3nccnc3N(C)S(C)(=O)=O)n2)cc1 [defactinib]
Outline: as §1

rucaparib = compound: CNCc1ccc(-c2[nH]c3cc(F)cc4c3c2CCNC4=O)cc1 [rucaparib]
Outline: as §1

[9] = compound: CNc1nc(-c2ccc3c(N)n[nH]c3c2)cc(N2C[C@@H](C(=O)NC3CCCCC3)CC[C@H]2C)n1
Outline: as §1

encorafenib = compound: COC(=O)N[C@@H](C)CNc1nccc(-c2cn(C(C)C)nc2-c2cc(Cl)cc(NS(C)(=O)=O)c2F)n1 [encorafenib]
Outline: as §1

[10] = compound: COC(=O)[C@H](CCSC)NC(=O)C1=C(C=C(C=C1)NC[C@H](CS)N)C2=CC=CC=C2
Outline: as §1

Chain of UniProt Q8WUY8 (Q8WUY8 whole entry, looked up): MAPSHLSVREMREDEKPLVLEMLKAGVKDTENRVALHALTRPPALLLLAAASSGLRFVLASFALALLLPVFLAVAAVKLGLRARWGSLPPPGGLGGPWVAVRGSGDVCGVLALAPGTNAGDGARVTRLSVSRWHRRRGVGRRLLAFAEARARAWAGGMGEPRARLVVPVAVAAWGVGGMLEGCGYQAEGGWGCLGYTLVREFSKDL
Chain of UniProt P03886 (P03886 whole entry, looked up): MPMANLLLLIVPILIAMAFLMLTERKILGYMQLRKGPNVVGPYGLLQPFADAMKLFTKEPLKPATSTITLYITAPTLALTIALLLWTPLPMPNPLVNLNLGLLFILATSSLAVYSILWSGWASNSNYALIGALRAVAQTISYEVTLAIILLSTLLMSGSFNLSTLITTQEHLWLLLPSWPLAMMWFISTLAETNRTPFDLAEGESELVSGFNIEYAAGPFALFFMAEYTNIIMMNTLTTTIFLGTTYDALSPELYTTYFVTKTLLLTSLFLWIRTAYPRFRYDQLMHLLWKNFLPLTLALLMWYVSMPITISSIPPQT
Chain of UniProt Q9H1E3 (Q9H1E3 whole entry, looked up): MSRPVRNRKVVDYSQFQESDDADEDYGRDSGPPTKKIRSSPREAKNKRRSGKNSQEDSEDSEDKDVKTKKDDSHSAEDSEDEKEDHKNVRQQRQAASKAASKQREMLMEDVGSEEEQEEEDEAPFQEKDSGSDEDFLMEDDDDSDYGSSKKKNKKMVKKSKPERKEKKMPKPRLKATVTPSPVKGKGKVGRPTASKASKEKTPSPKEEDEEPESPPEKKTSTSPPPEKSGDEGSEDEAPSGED
Chain of UniProt Q9BS92 (Q9BS92 whole entry, looked up): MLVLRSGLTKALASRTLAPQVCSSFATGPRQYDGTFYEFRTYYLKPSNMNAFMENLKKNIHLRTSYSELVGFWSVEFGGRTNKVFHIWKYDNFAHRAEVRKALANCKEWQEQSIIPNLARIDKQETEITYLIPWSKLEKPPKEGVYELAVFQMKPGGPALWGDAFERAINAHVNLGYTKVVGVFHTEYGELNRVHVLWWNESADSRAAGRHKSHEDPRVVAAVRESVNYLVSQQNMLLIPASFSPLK
Chain of UniProt O75607 (O75607 whole entry, looked up): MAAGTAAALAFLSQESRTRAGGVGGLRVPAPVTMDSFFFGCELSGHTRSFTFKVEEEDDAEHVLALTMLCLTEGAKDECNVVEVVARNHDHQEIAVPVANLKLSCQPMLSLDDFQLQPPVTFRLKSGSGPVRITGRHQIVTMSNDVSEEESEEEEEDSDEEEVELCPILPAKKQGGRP
Chain of UniProt B2RBV5 (B2RBV5 whole entry, looked up): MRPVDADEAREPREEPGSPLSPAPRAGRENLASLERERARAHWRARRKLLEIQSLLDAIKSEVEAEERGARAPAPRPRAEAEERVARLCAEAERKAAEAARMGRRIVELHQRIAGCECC
Chain of UniProt Q9H3L0 (Q9H3L0 whole entry, looked up): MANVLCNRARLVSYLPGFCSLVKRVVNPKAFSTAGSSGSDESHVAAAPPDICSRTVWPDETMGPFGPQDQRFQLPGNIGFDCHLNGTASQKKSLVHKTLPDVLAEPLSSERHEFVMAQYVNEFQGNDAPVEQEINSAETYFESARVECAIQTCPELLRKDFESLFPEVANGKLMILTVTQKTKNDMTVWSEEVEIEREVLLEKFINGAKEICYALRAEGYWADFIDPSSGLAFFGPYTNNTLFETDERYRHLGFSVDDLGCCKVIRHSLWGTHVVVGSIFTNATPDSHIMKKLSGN
Chain of UniProt Q8WV92 (Q8WV92 whole entry, looked up): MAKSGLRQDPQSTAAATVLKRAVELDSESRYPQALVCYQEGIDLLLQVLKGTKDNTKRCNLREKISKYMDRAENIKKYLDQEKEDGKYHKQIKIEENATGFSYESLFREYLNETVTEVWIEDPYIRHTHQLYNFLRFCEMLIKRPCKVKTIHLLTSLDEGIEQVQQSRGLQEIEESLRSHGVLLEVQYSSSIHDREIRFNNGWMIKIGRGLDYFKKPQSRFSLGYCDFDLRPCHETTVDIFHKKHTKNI
Chain of UniProt O00217 (O00217 whole entry, looked up): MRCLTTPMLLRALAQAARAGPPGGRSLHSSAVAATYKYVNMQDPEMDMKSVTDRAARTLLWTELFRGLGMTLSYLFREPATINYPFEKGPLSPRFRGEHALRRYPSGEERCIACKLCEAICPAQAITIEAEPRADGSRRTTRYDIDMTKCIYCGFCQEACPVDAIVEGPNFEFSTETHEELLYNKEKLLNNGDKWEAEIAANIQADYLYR
Chain of UniProt Q9H4L5 (Q9H4L5 whole entry, looked up): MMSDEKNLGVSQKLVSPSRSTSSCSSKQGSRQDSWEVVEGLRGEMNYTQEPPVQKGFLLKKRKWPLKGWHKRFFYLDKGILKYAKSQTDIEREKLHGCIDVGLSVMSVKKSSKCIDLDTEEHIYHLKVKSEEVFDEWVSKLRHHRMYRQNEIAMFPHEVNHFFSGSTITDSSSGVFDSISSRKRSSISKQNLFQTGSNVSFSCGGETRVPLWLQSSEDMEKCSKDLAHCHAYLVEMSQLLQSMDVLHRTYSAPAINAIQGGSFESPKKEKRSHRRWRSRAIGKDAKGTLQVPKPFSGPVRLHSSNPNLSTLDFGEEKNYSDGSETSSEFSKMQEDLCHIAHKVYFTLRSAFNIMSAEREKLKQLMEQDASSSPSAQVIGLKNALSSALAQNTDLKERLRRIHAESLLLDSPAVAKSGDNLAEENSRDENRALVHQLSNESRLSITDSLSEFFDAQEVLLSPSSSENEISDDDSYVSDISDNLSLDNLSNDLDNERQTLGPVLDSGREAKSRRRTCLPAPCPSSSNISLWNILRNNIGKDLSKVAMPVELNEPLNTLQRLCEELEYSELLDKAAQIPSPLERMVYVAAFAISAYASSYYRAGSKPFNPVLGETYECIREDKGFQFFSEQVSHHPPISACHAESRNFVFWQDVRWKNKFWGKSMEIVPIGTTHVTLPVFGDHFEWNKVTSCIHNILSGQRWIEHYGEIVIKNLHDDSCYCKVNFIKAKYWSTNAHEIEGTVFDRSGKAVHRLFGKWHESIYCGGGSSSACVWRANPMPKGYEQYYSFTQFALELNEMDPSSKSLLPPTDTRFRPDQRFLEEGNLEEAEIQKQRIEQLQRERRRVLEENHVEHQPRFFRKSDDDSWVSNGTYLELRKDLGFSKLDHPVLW
Chain of UniProt Q9ULX3 (Q9ULX3 whole entry, looked up): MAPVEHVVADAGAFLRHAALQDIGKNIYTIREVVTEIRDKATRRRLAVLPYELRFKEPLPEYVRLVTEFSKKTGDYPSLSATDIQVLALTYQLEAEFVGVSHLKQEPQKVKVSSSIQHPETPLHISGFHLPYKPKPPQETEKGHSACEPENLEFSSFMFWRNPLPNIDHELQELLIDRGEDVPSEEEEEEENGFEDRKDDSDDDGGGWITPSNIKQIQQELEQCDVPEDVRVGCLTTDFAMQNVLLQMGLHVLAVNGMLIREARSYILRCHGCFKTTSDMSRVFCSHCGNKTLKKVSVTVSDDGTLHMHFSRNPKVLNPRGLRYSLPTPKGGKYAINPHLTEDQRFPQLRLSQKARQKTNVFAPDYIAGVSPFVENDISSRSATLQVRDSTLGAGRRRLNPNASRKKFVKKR
Chain of UniProt Q8WZ82 (Q8WZ82 whole entry, looked up): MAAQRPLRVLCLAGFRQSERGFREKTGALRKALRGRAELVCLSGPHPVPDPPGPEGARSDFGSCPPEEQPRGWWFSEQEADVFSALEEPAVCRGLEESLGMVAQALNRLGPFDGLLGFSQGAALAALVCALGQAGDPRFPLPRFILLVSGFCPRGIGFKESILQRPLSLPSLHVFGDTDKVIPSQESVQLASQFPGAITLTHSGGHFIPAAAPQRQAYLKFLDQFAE
Chain of UniProt Q9UH92 (Q9UH92 whole entry, looked up): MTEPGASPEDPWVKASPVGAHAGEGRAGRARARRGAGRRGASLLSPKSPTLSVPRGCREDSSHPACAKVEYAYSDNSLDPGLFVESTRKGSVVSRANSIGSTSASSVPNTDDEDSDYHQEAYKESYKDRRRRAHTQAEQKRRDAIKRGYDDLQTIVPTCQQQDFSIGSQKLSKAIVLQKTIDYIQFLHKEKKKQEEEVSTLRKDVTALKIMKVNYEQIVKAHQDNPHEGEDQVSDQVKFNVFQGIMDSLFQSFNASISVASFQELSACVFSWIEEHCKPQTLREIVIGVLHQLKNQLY
Chain of UniProt O14950 (O14950 whole entry, looked up): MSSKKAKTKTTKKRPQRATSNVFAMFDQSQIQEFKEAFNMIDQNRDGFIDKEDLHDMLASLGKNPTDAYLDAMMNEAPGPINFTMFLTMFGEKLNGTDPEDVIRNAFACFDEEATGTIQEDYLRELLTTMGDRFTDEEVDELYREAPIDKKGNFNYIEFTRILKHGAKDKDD
Chain of UniProt O75052 (O75052 whole entry, looked up): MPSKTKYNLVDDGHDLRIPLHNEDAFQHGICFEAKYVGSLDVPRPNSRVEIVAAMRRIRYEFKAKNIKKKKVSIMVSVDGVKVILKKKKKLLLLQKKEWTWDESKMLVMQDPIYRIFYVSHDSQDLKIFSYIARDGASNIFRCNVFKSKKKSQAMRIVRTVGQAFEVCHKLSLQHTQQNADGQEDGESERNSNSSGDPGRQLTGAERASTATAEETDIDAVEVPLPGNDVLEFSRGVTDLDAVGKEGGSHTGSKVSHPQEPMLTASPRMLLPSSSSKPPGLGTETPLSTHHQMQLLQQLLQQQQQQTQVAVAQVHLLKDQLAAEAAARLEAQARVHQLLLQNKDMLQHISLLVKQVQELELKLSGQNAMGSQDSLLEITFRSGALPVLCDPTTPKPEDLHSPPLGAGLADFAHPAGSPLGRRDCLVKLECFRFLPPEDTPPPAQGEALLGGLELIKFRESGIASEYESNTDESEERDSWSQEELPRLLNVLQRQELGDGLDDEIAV
Chain of UniProt Q9BSU3 (Q9BSU3 whole entry, looked up): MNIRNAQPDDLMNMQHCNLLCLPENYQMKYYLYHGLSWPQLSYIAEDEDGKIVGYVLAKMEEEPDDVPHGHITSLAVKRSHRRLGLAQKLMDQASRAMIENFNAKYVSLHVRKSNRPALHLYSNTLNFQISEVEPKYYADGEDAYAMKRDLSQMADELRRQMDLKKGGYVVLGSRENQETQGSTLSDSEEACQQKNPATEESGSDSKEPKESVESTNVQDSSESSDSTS

Row | Target | log2 fold change [1] | log2 fold change (volasertib) | log2 fold change [2] | log2 fold change (epoxomicin) | log2 fold change [3] | log2 fold change [4] | log2 fold change [5] | log2 fold change (rosiglitazone) | log2 fold change [6] | log2 fold change [7] | log2 fold change (saracatinib) | log2 fold change (sotrastaurin) | log2 fold change (alvocidib) | log2 fold change (Tubastatin A) | log2 fold change [8] | log2 fold change (defactinib) | log2 fold change (rucaparib) | log2 fold change [9] | log2 fold change (encorafenib) | log2 fold change [10]
1 | NUCKS1 (UniProt Q9H1E3) | -0.061 | -0.012 | -0.028 | 0.016 | 0.033 | 0.014 | -0.073 | 0.001 | -0.043 | -0.083 | 0.006 | 0.075 | 0.115 | -0.006 | -0.167 | 0.048 | 0.027 | -0.071 | -0.068 | -0.006
2 | NOB1 (UniProt Q9ULX3) | -0.053 | -0.026 | 0.093 | -0.02 | -0.033 | 0.026 | -0.011 | 0.026 | 0.04 | -0.049 | -0.022 | -0.092 | 0 | 0.045 | -0.047 | -0.009 | 0.141 | 0.103 | 0.007 | 0
3 | NDUFS8 (UniProt O00217) | -0.103 | -0.097 | -0.005 | 0.039 | -0.003 | -0.043 | 0 | 0.039 | -0.069 | -0.41 (active) | -0.011 | -0.061 | -0.081 | -0.04 | -0.037 | -0.009 | -0.093 | 0.017 | 0.059 | -0.026
4 | MITD1 (UniProt Q8WV92) | -0.16 | -0.266 | 0.077 | 0.147 | 0.117 | 0.057 | 0.049 | -0.016 | 0.079 | -0.365 | -0.031 | -0.002 | -0.005 | 0.161 | -0.146 | 0.133 | 0.097 | -0.112 | -0.018 | -0.043
5 | MMADHC (UniProt Q9H3L0) | -0.024 | -0.482 (active) | 0.087 |  | -0.013 | 0.03 | 0.006 | 0.015 | 0.047 | 0.181 | -0.044 |  | 0.031 | 0.07 | -0.011 | -0.061 | 0.139 | 0.062 | -0.031 | -0.011
6 | MYL12B (UniProt O14950) | -0.053 | -0.085 | 0.06 | 0.052 | -0.06 | -0.064 | 0.031 | -0.025 | -0.078 | 0.01 | 0.057 | -0.012 | -0.14 | 0.019 | 0.007 | -0.036 | 0.009 | -0.041 | -0.012 | -0.018
7 | OSBPL3 (UniProt Q9H4L5) | 0.136 | 0.621 | -0.126 | -0.37 | -0.235 |  | 0 |  | 0.164 |  | -0.284 | -0.414 | 0.234 | 0.219 | 0.312 | 0.127 | 0.518 | 0.122 | 0.006 | -0.11
8 | MT-ND1 (UniProt P03886) | -0.157 | 0.147 | 0.035 | 0.063 | 0.094 |  | 0.253 | -0.071 | -0.115 |  | 0.1 | -0.005 | -0.071 | 0.123 | -0.025 | -0.068 | -0.041 | -0.11 | 0.017 | -0.058
9 | NAT14 (UniProt Q8WUY8) | -0.192 | -0.261 | 0.063 | -0.024 | 0.064 |  | 0.077 | 0.095 | -0.107 |  | -0.054 | 0.068 | -0.134 | -0.02 | 0 | -0.235 | -0.002 | -0.005 | 0.002 | 0.163
10 | NAA11 (UniProt Q9BSU3) | -0.013 | -0.041 | 0.044 | 0.063 | 0.015 |  | -0.114 | -0.053 | 0.001 |  | 0.033 | -0.247 | -0.038 | 0.035 | -0.078 | -0.132 | 0.135 | -0.133 | 0.022 | 0.034
11 | NOS1AP (UniProt O75052) | 0.092 | 0.035 |  | 0.056 | 0.04 |  | 0.225 | -0.001 |  |  |  |  | 0.179 | -0.112 | -0.089 | 0.193 | -0.403 |  | 0.092 | -0.074
12 | NA (UniProt B2RBV5) | 0.135 | 0.163 | 0.049 | 0.593 (active) |  | 0.128 |  | -0.009 |  | -0.08 |  | -0.057 |  |  |  |  | -0.16 |  | -0.09 | 
13 | NIPSNAP3B (UniProt Q9BS92) | -0.238 | -0.028 | 0.039 |  | -0.039 | -0.019 | -0.088 | -0.069 | -0.176 | 0.073 | 0.122 | 0.066 | -0.029 | 0.01 | 0.112 | -0.026 | 0.31 (active) | -0.088 | -0.289 | 0.008
14 | OVCA2 (UniProt Q8WZ82) | -0.352 | -0.47 | 0.083 |  |  | 0.086 |  | -0.033 |  | -0.116 |  |  |  |  |  |  | 0.116 |  | -0.052 | 
15 | NPM3 (UniProt O75607) | 0.065 | 0.124 | -0.099 |  | 0.036 | 0.014 | -0.011 | -0.122 | 0.143 | 0.145 | 0 | 0 | 0.032 | 0.031 | -0.06 | 0.001 | 0.155 | -0.042 | 0.034 | -0.04
16 | MRPS16 (UniProt Q9Y3D3) | 0.012 | -0.088 | 0.018 | 0.041 | 0.047 | -0.116 | 0.046 | -0.071 |  | 0.052 |  | -0.039 | -0.098 | 0.008 | -0.115 | 0.043 | 0.084 |  | 0.138 | 0
17 | MYLK (UniProt Q15746) | -0.015 | -0.148 | -0.172 |  | -0.047 | 0.042 | 0.184 | 0.202 | -0.126 | -0.005 | 0.177 | -0.036 | -0.091 | 0.036 | 0.716 | -0.034 | -0.083 | -0.079 | 0.337 | -0.216
18 | MLX (UniProt Q9UH92) | 0.047 | -0.734 (active) | -0.007 | 0.162 | -0.04 | 0 |  | 0.052 | 0.142 | -0.315 | -0.171 | -0.084 | -0.037 | 0.075 | -0.149 |  | -0.169 | 0.004 | 0.149 | 
